Compound activity as filed in PubChem BioAssay.
GPT2 inhibitor: inhibitors of human GPT2 alanine aminotransferase; Q8TD30; Potency, µM (doses to about 57.7 µM), inactives show at the highest dose activity change, negative = inhibition, usual class: inhibitors; hit rate 0.25% among 100,000; Recombinant GPT2, coupled pyruvate oxidase/HRP Amplex Red fluorescence; note: nearly all actives have a fitted effect of over 60% in size
Target sequence (Q8TD30 whole entry, looked up): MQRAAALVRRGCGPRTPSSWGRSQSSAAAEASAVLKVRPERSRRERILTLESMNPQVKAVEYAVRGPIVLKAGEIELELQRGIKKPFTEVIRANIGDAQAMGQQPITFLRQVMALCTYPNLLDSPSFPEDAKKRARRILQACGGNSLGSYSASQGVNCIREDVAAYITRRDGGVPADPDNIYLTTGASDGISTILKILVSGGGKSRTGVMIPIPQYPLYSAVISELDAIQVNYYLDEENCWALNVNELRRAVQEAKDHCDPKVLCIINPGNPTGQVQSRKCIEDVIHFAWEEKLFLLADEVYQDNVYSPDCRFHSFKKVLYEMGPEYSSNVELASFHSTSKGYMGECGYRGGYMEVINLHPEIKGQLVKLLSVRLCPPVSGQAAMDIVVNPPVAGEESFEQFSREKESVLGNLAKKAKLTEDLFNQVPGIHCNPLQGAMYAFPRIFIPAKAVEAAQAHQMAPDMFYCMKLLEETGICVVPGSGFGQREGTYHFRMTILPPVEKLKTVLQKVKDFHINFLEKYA
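Fluorescence read-out: pyruvate from GPT2 turnover coupled to pyruvate oxidase, HRP and Amplex Red (0.2mM ThPP, 0.2U/mL PO and HRP, 50uM Amplex final). Substrates 250uM a-KG, 2mM L-alanine; enzyme 10ng/uL; 30 min RT.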
3T3 cytotox: NIH 3T3 cell cytotoxicity | NIH 3T3 viability, CellTiter-Glo ATP luminescence, 48-72 h | Potency, µM (titrated, usually from 96.7 µM), without a hit: top-dose activity change, negative = cytotoxicity, actives largely listed as inhibitors | hit rate 4.3% among 94,000 | AID 1345082; note: nearly all actives have a fitted effect of over 55% in size
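Luminescent ATP readout (CellTiter-Glo, 10 min RT) after 48 or 72 hr compound exposure of NIH 3T3 cells seeded at 400 cells/well in 1536-well format; quantitative HTS.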
hNpr1 antagonist: blocks ANP-stimulated signaling of human Npr1 receptor; HEK293 hNpr1 GloSensor cGMP, ANP-stimulated luminescence; Potency, µM (titrated, usually from 46.3 µM), for the others: at the top dose activity change, negative = inhibition, actives largely listed as inhibitors; P16066; AID 1347048; hit rate 1.6% among 76,000; calls by dose curve; note: nearly all actives have a fitted effect of over 60% in size
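HEK293 cells stably expressing human Npr1 and cGMP GloSensor pGS-40F, loaded 2 h with 2% GloSensor reagent, given compound 30 min at room temperature. Luminescence read before and 20 min after 0.1 nM hNppA.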
Luciferase inh: blocks purified firefly luciferase enzyme activity; hit rate 2.5% among 76,000; P08659; Potency, µM (top dose mostly 115 µM), most hits filed as inhibitors; purified P. pyralis luciferase, luminescence, biochemical; note: nearly all actives have a fitted effect of over 65% in size
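FLuc 10nM, D-luciferin 10uM, ATP 10uM, Mg acetate 10mM, Tris acetate pH 7.5, Tween/BSA; cpd qHTS; enzyme added last; CCD luminescence.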
HEK293 tox: kills HEK 293 cells; HEK 293 viability, ATP luminescence (CellTiter-Glo), 48-72 h; Potency, µM (highest dose often 115 µM), without a hit: at the top dose activity change, negative = cytotoxicity, actives largely listed as inhibitors; hit rate 6.6% among 94,000; note: nearly all actives have a fitted effect of over 60% in size
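Luminescence from cellular ATP, measured with CellTiter-Glo, indicates HEK 293 viability. Cells plated at 250 cells/well are treated with compound for 48 or 72 hr at 37 degree Celsius before reagent addition.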
The depositor's hits bear a star; i = inactive; ? = inconclusive; nt = not tested or not shown; [ ] = dose if it differs, or a comment. Shown are actives, neighbours in structure and some others; about 10% of the full set was active somewhere. Unless noted, calls come from the whole dose curve; as a rule, active = well fitted curve in the direction sought with a large enough effect; inconclusive = small, poorly fitted or top-dose-only effect, or another doubt; inactive = no such curve, though single readings can be large; an effect the other way counts as inactive or inconclusive. % is set by controls: 0 for no effect and ±100 for the full control effect; potency is the fitted concentration of half-maximal effect.

SMILES	GPT2 inhibitor	3T3 cytotox	hNpr1 antagonist	Luciferase inh	HEK293 tox
CC(C)C(=O)N1CCCC1c1nc(CCOCC2CC2)no1 (configuration not stated)	i	-11%	nt	nt	-12%
CCN1C(=O)C2CC3(CCN(C4CCCCC4)CC3)CN2C1=O (configuration not stated)	i	-12%	nt	nt	0%
O=C(Cc1cccs1)N1CCCCCC1c1nnc(-c2ccccc2)o1 (configuration not stated)	i	-16%	nt	nt	?
COc1ccccc1-c1cn2c(n1)CO[C@@H](CNCc1ccc(F)cc1)C2	-23%[88.5 µM]	?	9%[70.6 µM]	i	71µM*
COc1ccccc1-c1ccc2ncc(Nc3ccc4c(c3)OCO4)n2n1	?	?	-4%[70.6 µM]	i	?
CSCCNC(=O)C1CCCN1c1nccc(Nc2ccc(C)cc2)n1 (configuration not stated)	i	-7%	nt	nt	79µM*
COc1ccc(NC(=O)O[C@@H]2CC[C@]3(C)C(CC[C@@H](O)[C@H]3CC(=O)NCc3ccc4c(c3)OCO4)[C@]2(C)CO)cc1 (some centres not stated)	-6%	45µM*	5%	i	?
O=C1CCC(CNS(=O)(=O)Cc2ccccc2F)CCN1Cc1ccccc1 (configuration not stated)	0%	-25%	nt	nt	i
NC(=O)Cc1c[nH]c2ncc(-c3ccc4c(c3)OCO4)cc12	-2%[88.5 µM]	45µM*	-4%[70.6 µM]	63µM*	-11%[172 µM]
Cc1cccc2c(C3CCN(S(=O)(=O)c4cc(F)c(F)cc4Cl)CC3)c[nH]c12	-12%	32µM*	-1%	i	?
CCN1c2cc(C(=O)Nc3ccc(Cl)c(F)c3)ccc2C(=O)N2CCCCC21 (configuration not stated)	i	?	-14%	i	35µM*
COC(=O)N(C)Cc1cccc(N2CCN([S+](=O)([O-])c3c(Cl)cccc3Cl)CC2)c1F	nt	?	nt	nt	14µM*
COc1ccc(Cl)cc1S(=O)(=O)N1CCC(c2c[nH]c3c(C)cccc23)CC1	-8%	?	-14%	i	?
COc1ccc(C)cc1NC(=O)C1CN(S(=O)(=O)c2cccnc2)CC12CCCCC2 (configuration not stated)	-7%	?	-3%	i	?
COc1cccc(-c2cn3cc(C(=O)NCc4cccnc4)nc3s2)c1	i	?	nt	nt	32µM*
CC(C)CCN1CCc2nc(C(=O)Nc3ccc(Cl)cc3)oc2CC1	-11%[88.5 µM]	?	?	?	?
O=C(NCc1ccc(F)cc1)C1CCN(Cc2ccccc2-c2ccccc2F)CC1	nt	32µM*	nt	nt	32µM*
O=C(NC1CCN(c2nccc(Nc3ccccc3F)n2)CC1)c1cccc(Cl)c1	i	32µM*	nt	nt	?
O=C(NC1CCN(Cc2cccc(-c3ccc(F)c(F)c3)c2)CC1)c1ccccc1Cl	3%	?	nt	nt	?
C[C@@]12CO[C@@H](Cc3ccccc3)O[C@@H]1CC[C@]1(C)[C@@H]2CC[C@@H](O)[C@H]1CC(=O)N1CCCC1	1%	-20%	-3%	i	i
O=C1c2cc(N3CCOCC3)nc(-c3cnc4[nH]ccc4c3)c2CN1CC(F)(F)F	i	-81%[138 µM]	-2%[70.6 µM]	i	?
COCC(=O)Nc1ccc(-c2noc([C@@H]3CCCN3Cc3cccnc3)n2)cn1	3%[88.5 µM]	-27%[174 µM]	-1%[70.6 µM]	i	-19%[172 µM]
CC(C(=O)N1CC(n2cc(C(=O)NCC3CC3)nn2)C1)c1ccccc1 (configuration not stated)	-9%	i	nt	nt	4%
O=C(CCc1nc2ccccc2[nH]1)N1CCCC(Cc2noc(-c3ccccc3)n2)C1 (configuration not stated)	?	?	?	i	22µM*
O=C(c1ccc2[nH]ccc2c1)N1CCC2(CC1)Nc1ccccc1NC2=O	-15%[11.5 µM]	-14%	-10%	i	40µM*
